From PubChem BioAssay (EPA / NIEHS) come the findings set out here.

Experiment [1] has as its target Nuclear receptor subfamily 1 group I member 2 (Homo sapiens) (UniProt O75469). In words: ATG_PXR_TRANS: Attagene TRANS-FACTORIAL HepG2 Assay for human Pregnane X Receptor (PXR) (AID 2283008). Put shortly:
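Read-out is fluorescence of labelled reporter cDNA fragments separated by capillary electrophoresis after RT-PCR and HpaI digestion. Source: HepG2 cells carrying PXR-GAL4/UAS reporter constructs, treated 24 h; activity fitted upward relative to DMSO.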

Experiment [2] deals with human RAR-related Orphan Receptor beta (RORb), RORB (gene 6096) (UniProt Q92753). Kind of experiment: ATG_RORb_TRANS: Attagene TRANS-FACTORIAL HepG2 Assay for human RAR-related Orphan Receptor beta (RORb) (AID 2283010). In outline: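 HepG2 cells transiently transfected with GAL4-UAS reporter units expressing chimeric NR-Gal4 protein; reporter mRNA measured 24 h after dosing by RT-PCR, 6-FAM labelling and capillary electrophoresis. Gain-of-signal fitted relative to DMSO baseline.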

The target of experiment [3] is Retinoic acid receptor RXR-alpha (Homo sapiens) (UniProt P19793). Kind of experiment: ATG_RXRa_TRANS: Attagene TRANS-FACTORIAL HepG2 Assay for human Retinoid X Receptor alpha (RXRa) (AID 2283012). Put shortly:
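HepG2 cells transiently transfected with GAL4-UAS reporter units and chimeric RXRa-Gal4 protein, treated 24 h. Reporter mRNA measured by RT-PCR, fluorescent labelling, HpaI digestion and capillary electrophoresis. Induction fitted against DMSO.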

Experiment [4] addresses Peroxisome proliferator-activated receptor gamma (Homo sapiens) (UniProt P37231). Kind of experiment: ATG_PPARg_TRANS: Attagene TRANS-FACTORIAL HepG2 Assay for human Peroxisome Proliferator-activated Receptor-gamma (PPARg) (AID 2283007). In outline:
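Transient transfection of HepG2 with GAL4-UAS-driven reporter units; chemical dosing 24 h; total RNA → oligo(dT) RT → PCR with reporter primers → 6-FAM primer extension → HpaI digest 2 h 37 C → capillary electrophoresis. Positive direction vs DMSO.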

In experiment [5] the target is human Retinoic Acid Receptor gamma (RARg), RARG (gene 5916) (UniProt P13631). Kind of experiment: ATG_RARg_TRANS: Attagene TRANS-FACTORIAL HepG2 Assay for human Retinoic Acid Receptor gamma (RARg) (AID 2283009). Put shortly:
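HepG2 transiently transfected with GAL4-UAS reporter units and chimeric NR-Gal4 constructs; 24 h compound exposure. Reporter mRNA quantified by RT-PCR, FAM labeling, HpaI digestion and capillary electrophoresis; gain-of-signal versus DMSO.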

Experiment [6] deals with human RAR-related Orphan Receptor gamma (RORg), RORC (gene 6097) (UniProt P51449). Kind of experiment: ATG_RORg_TRANS: Attagene TRANS-FACTORIAL HepG2 Assay for human RAR-related Orphan Receptor gamma (RORg) (AID 2283011). Put shortly: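 HepG2 cells transiently transfected with GAL4-UAS reporter units and chimeric RORg-Gal4 construct; after 24 h chemical exposure, reporter mRNA measured by RT-PCR with fluorescent capillary electrophoresis, gain of signal fitted against DMSO.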

As usually defined, the AC50 is the concentration giving half of the maximal activity seen.

Inconclusive results are not listed. The source made the active and inactive calls. How the source made its calls: active means hit-call score of the fitted dose curve at least 0.9, where 1 is the maximum; inconclusive means response in the unintended direction; inactive means score below 0.9.

Chain of Nuclear receptor subfamily 1 group I member 2 (Homo sapiens) (O75469 whole entry, looked up, the tested form may be a part): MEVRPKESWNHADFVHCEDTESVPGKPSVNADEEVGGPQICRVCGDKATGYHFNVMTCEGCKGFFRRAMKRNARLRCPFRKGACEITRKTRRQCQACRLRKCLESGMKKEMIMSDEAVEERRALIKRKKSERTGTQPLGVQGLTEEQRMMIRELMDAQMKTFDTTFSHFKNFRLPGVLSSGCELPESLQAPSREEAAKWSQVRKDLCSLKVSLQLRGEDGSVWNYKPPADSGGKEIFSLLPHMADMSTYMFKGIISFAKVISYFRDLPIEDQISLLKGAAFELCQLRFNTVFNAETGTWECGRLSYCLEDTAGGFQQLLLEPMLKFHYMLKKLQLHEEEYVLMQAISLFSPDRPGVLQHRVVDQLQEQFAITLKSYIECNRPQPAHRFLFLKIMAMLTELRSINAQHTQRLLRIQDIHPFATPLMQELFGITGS
Chain of Retinoic acid receptor RXR-alpha (Homo sapiens) (P19793 whole entry, looked up, the tested form may be a part): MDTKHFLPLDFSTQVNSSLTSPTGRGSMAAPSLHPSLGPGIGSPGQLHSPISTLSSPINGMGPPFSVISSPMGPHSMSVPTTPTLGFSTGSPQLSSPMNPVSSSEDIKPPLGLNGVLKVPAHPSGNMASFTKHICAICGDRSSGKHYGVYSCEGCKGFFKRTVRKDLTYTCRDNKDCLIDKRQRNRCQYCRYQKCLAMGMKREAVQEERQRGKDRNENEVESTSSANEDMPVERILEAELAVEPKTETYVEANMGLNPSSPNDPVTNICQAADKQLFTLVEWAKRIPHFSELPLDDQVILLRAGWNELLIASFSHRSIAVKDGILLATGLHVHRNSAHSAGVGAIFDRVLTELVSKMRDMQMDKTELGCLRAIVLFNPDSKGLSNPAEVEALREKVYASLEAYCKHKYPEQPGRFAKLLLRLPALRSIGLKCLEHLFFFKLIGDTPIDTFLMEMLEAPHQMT
Chain of Peroxisome proliferator-activated receptor gamma (Homo sapiens) (P37231 whole entry, looked up, the tested form may be a part): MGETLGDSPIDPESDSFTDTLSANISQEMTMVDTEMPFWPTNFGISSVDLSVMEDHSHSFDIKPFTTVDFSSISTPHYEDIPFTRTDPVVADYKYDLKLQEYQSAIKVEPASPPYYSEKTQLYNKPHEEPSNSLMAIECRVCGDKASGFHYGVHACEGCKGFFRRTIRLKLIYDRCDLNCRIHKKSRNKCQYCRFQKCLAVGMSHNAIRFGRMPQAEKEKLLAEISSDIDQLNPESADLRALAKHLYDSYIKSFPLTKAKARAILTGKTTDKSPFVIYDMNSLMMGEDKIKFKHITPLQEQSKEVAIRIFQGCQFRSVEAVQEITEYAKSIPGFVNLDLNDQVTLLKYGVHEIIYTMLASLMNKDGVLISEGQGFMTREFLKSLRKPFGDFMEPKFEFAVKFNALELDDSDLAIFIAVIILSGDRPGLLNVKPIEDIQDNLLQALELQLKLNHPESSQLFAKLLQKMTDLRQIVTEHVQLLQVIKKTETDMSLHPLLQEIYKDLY
Chain of human Retinoic Acid Receptor gamma (RARg), RARG (gene 5916) (P13631 whole entry, looked up, the tested form may be a part): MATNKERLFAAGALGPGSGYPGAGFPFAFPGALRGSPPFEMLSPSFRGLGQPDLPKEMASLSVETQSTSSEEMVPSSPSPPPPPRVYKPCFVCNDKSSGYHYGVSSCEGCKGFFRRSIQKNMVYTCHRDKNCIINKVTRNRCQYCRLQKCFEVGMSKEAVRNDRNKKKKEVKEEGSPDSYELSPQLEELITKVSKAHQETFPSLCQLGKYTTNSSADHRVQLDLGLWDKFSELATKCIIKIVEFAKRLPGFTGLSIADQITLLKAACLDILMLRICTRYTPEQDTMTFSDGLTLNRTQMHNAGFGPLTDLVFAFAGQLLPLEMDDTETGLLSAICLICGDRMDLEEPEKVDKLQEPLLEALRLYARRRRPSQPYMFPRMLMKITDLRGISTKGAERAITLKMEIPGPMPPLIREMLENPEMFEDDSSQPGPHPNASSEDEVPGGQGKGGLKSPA
Chain of human RAR-related Orphan Receptor beta (RORb), RORB (gene 6096) (Q92753 whole entry, looked up, the tested form may be a part): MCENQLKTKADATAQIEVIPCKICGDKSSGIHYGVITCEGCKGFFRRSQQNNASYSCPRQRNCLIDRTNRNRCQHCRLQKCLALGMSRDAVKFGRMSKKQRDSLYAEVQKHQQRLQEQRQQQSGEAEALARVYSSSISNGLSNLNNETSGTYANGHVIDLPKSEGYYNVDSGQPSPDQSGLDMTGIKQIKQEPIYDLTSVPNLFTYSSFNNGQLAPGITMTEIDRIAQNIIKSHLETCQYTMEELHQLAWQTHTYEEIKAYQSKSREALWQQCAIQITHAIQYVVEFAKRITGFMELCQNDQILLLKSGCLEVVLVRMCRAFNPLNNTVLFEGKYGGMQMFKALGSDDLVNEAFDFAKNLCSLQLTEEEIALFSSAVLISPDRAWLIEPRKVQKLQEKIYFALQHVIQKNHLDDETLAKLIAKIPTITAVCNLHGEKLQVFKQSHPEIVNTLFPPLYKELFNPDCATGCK
Chain of human RAR-related Orphan Receptor gamma (RORg), RORC (gene 6097) (P51449 whole entry, looked up, the tested form may be a part): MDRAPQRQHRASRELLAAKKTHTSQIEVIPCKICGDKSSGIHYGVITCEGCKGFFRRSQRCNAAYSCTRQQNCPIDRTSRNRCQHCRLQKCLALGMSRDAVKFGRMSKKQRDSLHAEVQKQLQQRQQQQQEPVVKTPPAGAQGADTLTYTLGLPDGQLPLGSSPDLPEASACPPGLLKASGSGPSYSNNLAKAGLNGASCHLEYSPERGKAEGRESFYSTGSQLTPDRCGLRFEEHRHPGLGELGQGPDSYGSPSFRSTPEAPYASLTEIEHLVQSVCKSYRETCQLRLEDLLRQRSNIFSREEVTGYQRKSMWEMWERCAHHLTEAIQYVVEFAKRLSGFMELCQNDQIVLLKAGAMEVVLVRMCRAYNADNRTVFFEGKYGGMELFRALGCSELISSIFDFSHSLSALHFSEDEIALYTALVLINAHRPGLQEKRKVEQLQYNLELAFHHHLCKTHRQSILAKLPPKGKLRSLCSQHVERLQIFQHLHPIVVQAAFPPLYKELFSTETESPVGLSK

For the compound `CC(C)COC(=O)C=Cc1ccccc1`, the AC50 in experiment [1] was 29.4 µM (active). Also, the outcome in experiment [2] and in experiment [3] was inactive.
As for `COCCOCCOCCOCCOC`, the compound was called inactive in experiment [1] and in experiment [3].
As to `COC(=O)c1cc(Cl)ccc1[N+](=O)[O-]`, in experiment [4], the AC50 was 19.7 µM (active). Also, the compound was classed as inactive in experiment [1] and in experiment [3].
For `[Cl][Bi]([Cl])([c]1ccccc1)([c]1ccccc1)[c]1ccccc1`, the AC50 was 1.17 µM (active) in experiment [4] and 5.6 µM (active) in experiment [3]. The compound was classed as inactive in experiment [1].
Regarding `CC1(C)O[C@@H]2C[C@H]3[C@@H]4C[C@H](F)C5=CC(=O)CC[C@]5(C)[C@H]4[C@@H](O)C[C@]3(C)[C@]2(C(=O)CO)O1`, the AC50 in experiment [1] is 27 µM (active). Also, the result in experiment [3] was inactive.
For `NNC(=O)c1cccc(C(=O)NN)c1`, the outcome in experiment [1] and in experiment [5] was inactive.
`Cc1cc(=O)n(-c2ccccc2)n1C`: the compound was classed as inactive in experiment [1], in experiment [5], in experiment [2], in experiment [6] and in experiment [3].
For `NC(=O)NNC(N)=O`, the outcome in experiment [1], in experiment [6] and in experiment [3] was inactive.
With `C=C(C)C(=O)OCCOc1ccccc1`, the AC50 in experiment [4] was 28.5 µM (active); in experiment [3] it was 26.5 µM (active). Moreover, the compound was called inactive in experiment [1].
On to `C=CC(=O)NC(C)(C)CS(=O)(=O)O`, for which the compound was classed as inactive in experiment [4], in experiment [2] and in experiment [6].
Consider `CCC(=O)Oc1ccc(/C(CC)=C(\CC)c2ccc(OC(=O)CC)cc2)cc1`, for which the AC50 is 18.5 µM (active) in experiment [4] and 4.5 µM (active) in experiment [1]. Besides, in experiment [3], the compound was classed as inactive.
Consider `CC(C)(Oc1ccc(C2CC2(Cl)Cl)cc1)C(=O)O` (stereo not drawn), for which, in experiment [4], the AC50 is 30.6 µM (active). For the same compound, the call in experiment [1] and in experiment [3] was inactive.
Take `COC(=O)/C=C\C(=O)O`: the AC50 in experiment [4] is 35.2 µM (active). Further, the call in experiment [5] and in experiment [6] was inactive.
For `CCc1ccc2c(c1)C(=O)c1ccccc1C2=O`, the AC50 in experiment [4] is 24.3 µM (active); in experiment [1], 4.34 µM (active). Further, in experiment [3], the call was inactive.
`O=C1CCCCCN1SSN1CCCCCC1=O`: the result in experiment [4], in experiment [6] and in experiment [3] was inactive.
For `C=COCCCC`, in experiment [6], the call was inactive.
`CC(=O)C=CC1C(C)=CCC(C)C1(C)C` (stereo not drawn): the result in experiment [4] and in experiment [3] was inactive. Further, in experiment [1], the AC50 was 1.42 µM (active).
With `COC(=O)c1ccccc1OC`, the result in experiment [1] and in experiment [6] was inactive.
On to `COc1ccc(-c2coc3cc(O)ccc3c2=O)cc1`, for which the outcome in experiment [4], in experiment [1] and in experiment [3] was inactive.
Take `C1=CCCC1`: the result in experiment [1], in experiment [6] and in experiment [3] was inactive.
Consider `Cc1oncc1C(=O)Nc1ccc(C(F)(F)F)cc1`, for which the AC50 in experiment [4] was 41.1 µM (active). Besides, the compound was called inactive in experiment [5] and in experiment [3].
For the compound `O=C(/C=C/C=C/c1ccc2c(c1)OCO2)N1CCCCC1`, the AC50 in experiment [4] was 6.43 µM (active); in experiment [1], 0.893 µM (active). Moreover, the call in experiment [3] was inactive.
For `O=CN1CCCCC1`, in experiment [3], the result was inactive.
Regarding `O=C(O)C(c1ccc(Cl)cc1)c1ccc(Cl)cc1`, the result in experiment [1] was inactive.
Take `O=C(O)c1cc(Cl)cc([N+](=O)[O-])c1Cl`: the compound was called inactive in experiment [4], in experiment [1] and in experiment [3].
Turning to `O=S(=O)(O)c1ccccc1C=Cc1ccc(-c2ccc(C=Cc3ccccc3S(=O)(=O)O)cc2)cc1`, the compound was called inactive in experiment [4] and in experiment [6].
`OCCN(CCO)c1ccccc1`: the result in experiment [4], in experiment [1] and in experiment [3] was inactive.
As for `Cc1cccc(OCCOc2cccc(C)c2)c1`, the AC50 in experiment [4] was 25.7 µM (active). The call in experiment [1] and in experiment [3] was inactive.
With `CCOCC(=O)O`, the outcome in experiment [1], in experiment [6] and in experiment [3] was inactive.
Turning to `CCOC(=O)N1CCC(=C2c3ccc(Cl)cc3CCc3cccnc32)CC1`, in experiment [3], the compound was called inactive.
For the compound `OCCCS`, the outcome in experiment [4], in experiment [6] and in experiment [3] was inactive.
As for `CC(C)c1ccc(C#N)cc1`, the result in experiment [1], in experiment [2], in experiment [6] and in experiment [3] was inactive.
Turning to `CC=CC(F)(F)C(F)(F)C(F)(F)F`, the call in experiment [4], in experiment [1] and in experiment [3] was inactive.
For `CC(=O)Oc1ccc(C(C)=O)cc1`, the call in experiment [5], in experiment [2], in experiment [6] and in experiment [3] was inactive.
